Test systems include MALME-3M melanoma; MDA-MB-231 breast; RXF 393 renal; SF-268 CNS; SF-295 CNS; SF-539 CNS; UACC-257 melanoma; M14 melanoma; HCT-15 colon; HT29 colon; SNB-75 CNS; SNB-19 CNS; U251 CNS; PC-3 prostate; SK-MEL-5 melanoma; UACC-62 melanoma; SK-MEL-28 melanoma; DU-145 prostate; LOX IMVI melanoma.
What all share (test): NCI-60 one-dose screen, 48 h (100 = growth as untreated, 0 = no growth, -100 = all killed)
Conditions in all cases: 10 µM unless noted

Each structure is given as a SMILES string. “And” between values parts separate entries of the source, which are not always exact repeats. Equal values may be shown once. The panel holds about 83,000 compounds, 20% with a hit somewhere; the sample as a whole holds those more often.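 96-well plates, one dose, 48 hours. Percent growth reported; active if below 10.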 The source made the active and inactive calls.

This passage reports growth results from PubChem BioAssay (NCI).

For the compound `N#Cc1c(O)c2c(c(O)c1C#N)C(=O)c1ccccc1C2=O`, the growth was -16.5% (active) in the test on MALME-3M melanoma; 2.69% (active) in the test on MDA-MB-231 breast; 92.3% (inactive) in the test with RXF 393 renal; 32.6% (inactive) in the test with SF-268 CNS; 59.6% (inactive) in the test on SF-295 CNS; 46.9% (inactive) in the test with SF-539 CNS. The growth was 28.4% (inactive) in the test with UACC-257 melanoma; 2.51% (active) with M14 melanoma; 26.9% (inactive) with HCT-15 colon; 0.694% (active) in the test on HT29 colon; 145% (inactive) in the test on SNB-75 CNS; 70.8% (inactive) in the test with SNB-19 CNS. The growth in the test with U251 CNS was 3.42% (active); with PC-3 prostate it was 14.3% (inactive); in the test with SK-MEL-5 melanoma, -73.1% (active); in the test with UACC-62 melanoma it was -17.3% (active); with SK-MEL-28 melanoma it was 5.91% (active).

Turning to `Cc1cc(C)c(S(=O)O)c(C)c1`, the growth in the test on DU-145 prostate is 120% (inactive); in the test on MALME-3M melanoma, 122% (inactive); in the test on MDA-MB-231 breast, 102% (inactive); in the test with RXF 393 renal it was 101% (inactive); in the test with SF-268 CNS, 114% (inactive); in the test with SF-295 CNS, 93.4% (inactive). Besides, the growth with SF-539 CNS is 104% (inactive); in the test with UACC-257 melanoma, 121% (inactive); with M14 melanoma, 116% (inactive); with HCT-15 colon it was 111% (inactive); in the test with HT29 colon it was 100% (inactive); with SNB-75 CNS, 86.6% (inactive). Also, the growth with SNB-19 CNS is 102% (inactive); in the test on U251 CNS, 105% (inactive); in the test on PC-3 prostate it was 94.6% (inactive); in the test with UACC-62 melanoma, 102% (inactive); with LOX IMVI melanoma, 93.9% (inactive); with SK-MEL-28 melanoma it was 113% (inactive).

Regarding `Cc1ccc(C(=O)O[C@H](C(=O)O)[C@H](OC(=O)c2ccc(C)cc2)C(=O)O)cc1`, the growth was 113% (inactive) in the test with MDA-MB-231 breast and 102% (inactive) in the test with SNB-19 CNS.

As for `FCOC(C(F)(F)F)C(F)(F)F`, the growth was 113% (inactive) with DU-145 prostate; 92.2% (inactive) with MALME-3M melanoma; 120% (inactive) with MDA-MB-231 breast; 115% (inactive) with RXF 393 renal; 115% (inactive) in the test with SF-268 CNS; 106% (inactive) in the test with SF-295 CNS. Moreover, the growth with SF-539 CNS was 98.8% (inactive); in the test on UACC-257 melanoma it was 90.4% (inactive); in the test on M14 melanoma, 99.9% (inactive); in the test with HCT-15 colon, 103% (inactive); in the test with HT29 colon it was 107% (inactive); in the test with SNB-75 CNS, 109% (inactive). Moreover, the growth in the test on SNB-19 CNS is 108% (inactive); in the test on U251 CNS, 94.1% (inactive); in the test with PC-3 prostate, 106% (inactive); in the test with SK-MEL-5 melanoma, 103% (inactive); with UACC-62 melanoma it was 104% (inactive); with SK-MEL-28 melanoma, 126% (inactive).

Regarding `Brc1ccc(Br)nn1`, the growth in the test with DU-145 prostate is -91% (active); with MALME-3M melanoma it was -91% (active); with MDA-MB-231 breast, -65.6% (active); in the test on RXF 393 renal, -89.8% (active); in the test with SF-268 CNS it was -74.4% (active); with SF-295 CNS, -10.9% (active). Besides, the growth with SF-539 CNS was -53.1% (active); in the test on UACC-257 melanoma it was -68.4% (active); in the test with M14 melanoma, -76.4% (active); in the test with HCT-15 colon, -100% (active); in the test on HT29 colon, -37.2% (active); in the test with SNB-75 CNS it was 37.7% (inactive). The growth with SNB-19 CNS is 17.7% (inactive); in the test on U251 CNS, -67.5% (active); with PC-3 prostate, -36.8% (active); in the test on SK-MEL-5 melanoma, 8.56% (active); in the test with UACC-62 melanoma, 31.9% (inactive); in the test on LOX IMVI melanoma, -93.7% (active). Further, in the test on SK-MEL-28 melanoma, the growth is -75.9% (active).

Regarding `OC[C@@H](O)[C@@H](O)CO`, the growth with DU-145 prostate is 111% (inactive); in the test with MALME-3M melanoma, 97.3% (inactive); with MDA-MB-231 breast it was 94.7% (inactive); in the test with RXF 393 renal it was 110% (inactive); with SF-268 CNS, 108% (inactive); in the test on SF-295 CNS it was 94.7% (inactive). In addition, the growth with SF-539 CNS was 102% (inactive); with UACC-257 melanoma, 105% (inactive); in the test on M14 melanoma, 106% (inactive); in the test on HCT-15 colon it was 102% (inactive); with HT29 colon, 106% (inactive); in the test on SNB-75 CNS, 100% (inactive). The growth with SNB-19 CNS was 98.3% (inactive); in the test on U251 CNS it was 98.7% (inactive); in the test on PC-3 prostate it was 97.2% (inactive); with UACC-62 melanoma it was 98.3% (inactive); in the test on LOX IMVI melanoma, 91.3% (inactive); in the test with SK-MEL-28 melanoma, 112% (inactive).

Turning to `NC1=NN(c2ccccc2)C2(c3ccncc3C(=O)O)C1C(N)=NN2c1ccccc1` (stereo not given), the growth in the test on UACC-62 melanoma is 67.3% [100 µM] (inactive) and 18.3% [100 µM] (inactive).

Turning to `COc1ccc(C2=C(N)c3ccccc3C2=O)cc1`, in the test with UACC-62 melanoma, the growth is 44.1% [100 µM] (inactive) and 22.1% [100 µM] (inactive).

As to `COc1ccc2c3c(c(=O)n(C)c2c1OC)C=CC(C)(C)O3`, the growth with UACC-62 melanoma is 0.949% [100 µM] (active) and 6.15% [100 µM] (active).

As to `CC(C)(C)N/N=C(\C(=O)Nc1ccc([N+](=O)[O-])cc1[N+](=O)[O-])c1nc2ccc([N+](=O)[O-])cc2[nH]c1=O`, in the test with UACC-62 melanoma, the growth is 54.2% [100 µM] (inactive) and 17.5% [100 µM] (inactive).

As to `CC(O)c1cc2c(s1)C(=O)c1c(C(C)O)csc1C2=O` (stereo not given), in the test with UACC-62 melanoma, the growth is -61.9% [100 µM] (active) and -94.6% [100 µM] (active).

On to `COc1cc2c(cc1O)Cc1c-2[n+](C)cc2cc(OC)c(OC)cc12`, for which, in the test on UACC-62 melanoma, the growth is 12.4% [100 µM] (inactive) and -100% [100 µM] (active).

On to `CC(=O)c1cc2c(s1)C(=O)c1ccsc1C2=O`, for which the growth in the test with UACC-62 melanoma was -54.1% [100 µM] (active) and -98.1% [100 µM] (active).

For the compound `CC(=O)Nc1c(C)cc2c(nc3n2CCC3OC(C)=O)c1[N+](=O)[O-]` (stereo not given), the growth in the test with UACC-62 melanoma was 134% [100 µM] (inactive) and 108% [100 µM] (inactive).

Consider `CC#CC#C/C=C1/C=CC2(CCCCO2)O1` (stereo not given), for which the growth in the test with UACC-62 melanoma was 63.2% [100 µM] (inactive) and 4.56% [100 µM] (active).

As to `O=C1c2c(O)ccc(O)c2C(=O)c2c(NCCNC(=O)C(O)C(O)C(O)C(O)CO)ccc(NCCNC(=O)C(O)C(O)C(O)C(O)CO)c21` (stereo not given), the growth in the test with UACC-62 melanoma was -100% [100 µM] (active).

In the case of `COc1cc([N+](=O)[O-])c(OC)c2c(Nc3ccc(S(=O)(=O)O)c4cc(S(=O)(=O)O)cc(S(=O)(=O)O)c34)cc(C)nc12`, the growth with UACC-62 melanoma is -91% [100 µM] (active) and -100% [100 µM] (active).

Take `CCCCCCCCCc1cc(=O)c2c(O)cc(O)cc2o1`: the growth in the test with UACC-62 melanoma is -88.9% [100 µM] (active) and -100% [100 µM] (active).

Take `C#CCn1c2c(c3ccccc3c1=O)C(=O)c1ccccc1-2`: the growth with UACC-62 melanoma is 16% [100 µM] (inactive) and -100% [100 µM] (active).

On to `O=c1cc(-c2ccc(O)cc2)oc2cc(O[C@@H]3O[C@H](CO)[C@@H](O)[C@H](O)[C@H]3O)cc(O)c12`, for which the growth with UACC-62 melanoma was 29.2% [100 µM] (inactive) and -80.1% [100 µM] (active).

Consider `Cc1ccc(NC(=S)C#N)c(C)c1`, for which the growth in the test on UACC-62 melanoma was 41.9% [100 µM] (inactive) and 1.46% [100 µM] (active).

For the compound `NC(=O)c1[nH]cnc1/N=N/SCC(N)C(=O)O` (stereo not given), in the test with UACC-62 melanoma, the growth was 6.63% [100 µM] (active) and 4.02% [100 µM] (active).

`CC12CCC3c4cc(Br)c(O)c(Br)c4CCC3C1CCC2O` (stereo not given): the growth in the test on UACC-62 melanoma is 7.01% [100 µM] (active) and -44.7% [100 µM] (active).

In the case of `CCOC(=O)c1nc2cc(C(F)(F)F)ccc2nc1Nc1ccc(F)cc1`, in the test on UACC-62 melanoma, the growth is 33.3% [100 µM] (inactive) and -17.1% [100 µM] (active).
